Laboratory results as given in PubChem BioAssay (Tox21).
Records with an inconclusive call do not appear. Where a call stands in place of a potency, no number is given. Values without a mark were called inactive. Calls of active or inactive are those of the source. The call rests on the fitted dose curve; in most records, active means well fitted inhibition curve with a large enough effect in the repeat runs; inconclusive means weak or mixed curves; inactive means flat fitted curve, though single readings scatter.

Test: qHTS assay to identify small molecule HDAC inhibitors (AID 1259364); further: nearly all actives have a fitted effect of over 45% in size; on activity change, negative = inhibition: top concentration of the series differs between compounds
Settings: HCT-116 HDAC-Glo I/II luminescence, 2 h; series mostly up to 92.4 µM
Description: U.S. Tox21 Program National Center for Advancing Translational Sciences [NCATS] NIH Chemical Genomics Center [NCGC] U.S. Environmental Protection Agency [EPA] National Institutes of Environmental Health Sciences [NIEHS] National Toxicology Program [NTP] U.S. Food and Drug Administration [FDA] Tox21 Assay Overview: Histone deacetylases (HDACs) are a group of epigenetic enzymes that regulate gene expression by histone deacetylation. HDACs are capable of introducing epigenetic modifications and such aberrations contribute to the onset and progression of several human diseases, thus making HDACs a popular therapeutic target. For identifying endogenous class I/II HDAC inhibitors a homogenous, luminogenic HDAC I/II cell based assay was used to measure the relative activity of class I and II HDACs from cells. Wild type HCT-116 cells were used to screen Tox21 libraries for identifying class I/II HDAC inhibitors.
Tox21 Assay Protocol Summary: HCT-116 cells were dispensed at 1,500 per well in 5uL of culture medium into white solid bottom 1536-well plates (Greiner Bio-One, Monroe, NC) using a Multidrop Combi (Thermo Scientific, Waltham, MA) dispenser. The assay plates were incubated at 37 C and 5% CO2 for an overnight, and then 23nL of compounds dissolved in DMSO and positive control were transferred using a Pintool station (Wako, San Diego, CA). The assay plates were incubated at 37C and 5% CO2 for 2hr. After compound treatment, 4uL of HDAC-Glo reagent (Promega Corporation, Madison, WI) was added to each well of the assay plates using Flying Reagent Dispenser (FRD, Aurora Discovery, San Diego, CA) and incubated the assay plates at room temperature for 30min. The luminescence signal was quantified using a ViewLux plate reader (Perkin Elmer, Shelton, CT).
Potency means the concentration at half of the fitted maximal effect.

Structure (SMILES)	Potency	activity change, negative = inhibition
CCCCCCCCOC(=O)c1cc(O)c(O)c(O)c1	inactive	
C=C(C)C1CCC(C)CC1O (stereo not given)	inactive	
CC(=O)CC(N)=O	inactive	
COc1cc([C@@H]2c3cc4c(cc3[C@@H](O[C@@H]3O[C@@H]5CO[C@@H](C)O[C@H]5[C@H](O)[C@H]3O)[C@H]3COC(=O)[C@H]23)OCO4)cc(OC)c1O	inactive	
CCOC(=O)C1=NN(c2ccc(Cl)cc2Cl)C(C)(C(=O)OCC)C1 (stereo not given)	inactive	
Oc1cccc2c(O)cccc12	inactive	
NCc1ccco1	inactive	
CC1=C(/C=C/C(C)=C/C=C/C(C)=C\C(=O)O)C(C)(C)CCC1	inactive	
O=C(O)CN(CCCN(CC(=O)O)CC(=O)O)CC(=O)O		1.25% [at 19 µM]
O=C(CCCCCCCCc1cccnc1)N1CCC(C=C(c2ccccc2)c2ccccc2)CC1	inactive	
Nc1c(Br)cc([N+](=O)[O-])cc1Br	inactive	
c1ccc2c(c1)-c1ccc3ccc4cccc5cc-2c1c3c45	inactive	
Cc1ccc2sc3cccc(C)c3c2c1	inactive	
[Cl][Dy]([Cl])[Cl]	inactive	
CC(C)c1ccc2sc3ccccc3c(=O)c2c1	1720 nM (active)	
[Cl][Eu]([Cl])[Cl]	inactive	
c1ccc(-c2nc3ccccc3[nH]2)cc1	2430 nM (active)	
Oc1ccc2c(c1)CCC2	inactive	
CCCCCCCCSCc1cc(C)c(O)c(CSCCCCCCCC)c1	inactive	
NCc1cccc(C2CCN(C(=O)c3ccc(C#Cc4ccccc4F)o3)CC2)c1	inactive	

Structure (SMILES)	Potency	activity change, negative = inhibition
C=C1C(CCl)(CCl)C2(Cl)C(Cl)C(Cl)C1(Cl)C2(Cl)Cl (stereo not given)	inactive	
CC(C)C(=O)C(C)C	inactive	
N#CCCOCCC#N	inactive	
Cc1ccc(N=Nc2c(O)ccc3ccccc23)c(C)c1	inactive	
c1ccc(C[P+](c2ccccc2)(c2ccccc2)c2ccccc2)cc1	inactive	
Clc1cccc(Cl)n1	inactive	
C=C1CC[C@H]2O[C@]2(C)CC[C@@H]2[C@@H]1CC2(C)C	inactive	
Cc1cc(C)c(O)c(C(C)(C)C)c1	inactive	
O=[N+]([O-])c1ccc(O)c2ncccc12	inactive	
O=C(Cl)c1ccc(Cl)cc1Cl	inactive	
CC1(C)[C@H]2CC[C@]1(C)C(=O)C2	inactive	
CCN(CCC#N)c1ccc(N=Nc2ccc([N+](=O)[O-])cc2)cc1	15400 nM (active)	
Cc1c(Cl)c(=O)oc2cc(O)ccc12	inactive	
CCc1c(C)cc(N)c(CC)c1N	inactive	
C=CC(C)(C)O	inactive	
COc1cc2ncnc(Nc3cccc(Cl)c3)c2cc1OC		-7.18% [at 19 µM]
CCSCC	inactive	
CC(=O)[C@]1(O)Cc2c(O)c3c(c(O)c2[C@@H](O[C@H]2C[C@H](N)[C@H](O)[C@H](C)O2)C1)C(=O)c1ccccc1C3=O	inactive	
C1CCSC1	inactive	
[Cl][Sc]([Cl])[Cl]	inactive	
